The record followed here is paper PMC7819943, “Rice protein-binding microarrays: a tool to detect cis-acting elements near promoter regions in rice”.

The full ranking holds about 39,000 sequences; the median of “fluorescence intensity (a.u.)” is about 4,300, and the highest 2% start at about 39,000. The sample as a whole holds a higher share of the highest values than the screen did.

This assay concerns the target T1, OsSMF1 (Oryza sativa, UniProt Q6ZLB0 1-436).
T1 sequence: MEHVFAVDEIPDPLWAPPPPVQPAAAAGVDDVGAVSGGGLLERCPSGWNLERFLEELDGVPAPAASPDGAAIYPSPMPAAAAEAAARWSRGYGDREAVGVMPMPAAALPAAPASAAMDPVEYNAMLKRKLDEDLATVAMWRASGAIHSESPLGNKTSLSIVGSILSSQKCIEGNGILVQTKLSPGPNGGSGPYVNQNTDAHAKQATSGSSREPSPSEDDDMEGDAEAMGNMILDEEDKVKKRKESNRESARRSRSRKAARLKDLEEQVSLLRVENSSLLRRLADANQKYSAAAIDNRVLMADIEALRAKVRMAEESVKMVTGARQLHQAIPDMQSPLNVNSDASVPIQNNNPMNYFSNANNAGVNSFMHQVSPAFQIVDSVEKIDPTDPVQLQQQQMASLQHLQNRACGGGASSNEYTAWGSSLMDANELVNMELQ
The experiment in a line: protein-binding microarray (RPBM); PBS, 2% BSA, 51.3 ng/ul salmon testes DNA, 50 uM zinc acetate, 200 nM TF, 25 C, 1 h; high values mean tight binding. The settings on record: protein: recombinant; tags: N-terminal polyhistidine and DsRed monomer fusion (pET32a); chain copies: 2; label: CyDye5-dUTP incorporated in the synthesized complementary strand; 3' TTTTT single-stranded linker to array surface; dsDNA, one strand shown. An outline of the steps: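 Transcription factors were made in E. coli BL21-CodonPlus as N-terminal fusions to a polyhistidine tag and DsRed, then purified on Ni–NTA. After primer extension with Cy5-dUTP and blocking with 2% BSA, a custom Agilent array was exposed for 1 h at 25 °C to 200 nM protein in PBS, 2% BSA, salmon testes DNA and 50 µM zinc acetate. Washed arrays were scanned on an Axon 4000B, and the binding signal is per-feature fluorescence intensity in arbitrary units.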
Turning to “CGCCATGGGCGACATCGACATCTACAGCCTCTACACTCCGCGGAGTCACCTAGTGCAG”, the binding signal was 44200 fluorescence intensity (a.u.).

“CTGCCGGTGGACGGCGGCGGAGAGCTGACTAGCCGAGCCGCGGAGTCACCTAGTGCAG”: the binding signal was 3520 fluorescence intensity (a.u.).

On to “TTTCTGCGCTACGTGCTCGCCATGTCGTCCTCGTCACAAACGGAGTCACCTAGTGCAG”, for which the binding signal is 5120 fluorescence intensity (a.u.).

“AAAATCATACGAACGGAAAAGCAAAAGATAGAAGCCAAAACGGAGTCACCTAGTGCAG”: the binding signal was 16500 fluorescence intensity (a.u.).

Turning to “ACTCCGGTTTTATCCGACGTGGCAGCTGACTCAGCATGGGCGGAGTCACCTAGTGCAG”, the binding signal was 44300 fluorescence intensity (a.u.).

Turning to “GGCCCCACATGTCATCTCCTCCCTTTCTTCTTCCTCCCCTCGGAGTCACCTAGTGCAG”, the binding signal was 4040 fluorescence intensity (a.u.).

On to “TCCATTTTGGACCGCTGACGAGGACGATAGGAGCGTGAGTCGGAGTCACCTAGTGCAG”, for which the binding signal is 4710 fluorescence intensity (a.u.).

In the case of “CGAGACTGACAAGGCATTCCAGACACTTAAACAAGCACTGCGGAGTCACCTAGTGCAG”, the binding signal is 3350 fluorescence intensity (a.u.).

Consider “AACTTCTCAATGTGTGGCCCCGAGCTGTGGCTTCACAGCTCGGAGTCACCTAGTGCAG”, for which the binding signal is 63300 fluorescence intensity (a.u.).

Regarding “GCGTGGGGCGCCGGTGGCGGAGGGTGGGGACGACAACCAGCGGAGTCACCTAGTGCAG”, the binding signal was 65500 fluorescence intensity (a.u.).

Turning to “CTGTTGCCTACTCCCTCCTCAATCCTGCAGAAGTTTCTGACGGAGTCACCTAGTGCAG”, the binding signal was 3240 fluorescence intensity (a.u.).

For “GTTAATGGTGACTTTATTTTCGTCTGTTACAAAACGGAAGCGGAGTCACCTAGTGCAG”, the binding signal was 3250 fluorescence intensity (a.u.).

With “AACTACACACAAAGCCGAGCCAAAGTCTCTAGGTCAAAGTCGGAGTCACCTAGTGCAG”, the binding signal is 20600 fluorescence intensity (a.u.).

As to “ACGCCTCATCTCCAGTCCACGGCTCAACGTCCACGCACACCGGAGTCACCTAGTGCAG”, the binding signal is 3490 fluorescence intensity (a.u.).

As to “CTCCTTCCATTTGTACCCACGTCTGCTGTCCATTGACCGGCGGAGTCACCTAGTGCAG”, the binding signal is 6910 fluorescence intensity (a.u.).

Consider “TTTCTTAACTCGACACGCAATGTATTGTTATTTACGATTCCGGAGTCACCTAGTGCAG”, for which the binding signal is 3740 fluorescence intensity (a.u.).

For the sequence “CTTACCATCTCCCCAAGCGGGAGAGTGGACGTCATAATTTCGGAGTCACCTAGTGCAG”, the binding signal was 45700 fluorescence intensity (a.u.).

For the sequence “AACCAACGGTCGCTGTTACGCCACGTCACCTCACCGACGCCGGAGTCACCTAGTGCAG”, the binding signal was 39200 fluorescence intensity (a.u.).

On to “TTCATGCGCCCACATGACGTAGTGAATTAGTGGACTATGTCGGAGTCACCTAGTGCAG”, for which the binding signal is 4570 fluorescence intensity (a.u.).

“TATGCCAAAGAGAAGCCTCGTCAGCCATCCCTTTGGCCACCGGAGTCACCTAGTGCAG”: the binding signal is 7800 fluorescence intensity (a.u.).

In the case of “ATGCATGACAGCACACCACACATTGACACCACTGAGGCAGCGGAGTCACCTAGTGCAG”, the binding signal was 3260 fluorescence intensity (a.u.).

Consider “AAGTTCACAGTGCTGACCACGGTCAAGGTGCCACGTCATCCGGAGTCACCTAGTGCAG”, for which the binding signal was 35200 fluorescence intensity (a.u.).

In the case of “CAATCATCAGCCACGTCCGCCGCCGCTTCAGCTGGATCGGCGGAGTCACCTAGTGCAG”, the binding signal is 4290 fluorescence intensity (a.u.).

For the sequence “AACCATAATGTTTGTGACACATTAAGGGCCTGTTCACTTTCGGAGTCACCTAGTGCAG”, the binding signal is 3660 fluorescence intensity (a.u.).

Take “GGGCTCCCAGTATAGCTTAGGTTGATTTAATTATGGTTAACGGAGTCACCTAGTGCAG”: the binding signal was 49500 fluorescence intensity (a.u.).

Turning to “TGGAGGGCAGTTTCGCTGACGTGGCGGTGTTGACCTAGTGCGGAGTCACCTAGTGCAG”, the binding signal is 34200 fluorescence intensity (a.u.).

Turning to “CTTGCCGTCGAAGCGAAGGAACCGCCACCCGACGTCAGCTCGGAGTCACCTAGTGCAG”, the binding signal is 5050 fluorescence intensity (a.u.).

With “ATAATGCTGACTGAACTGCCATGTGTACGCCACGTAGACCCGGAGTCACCTAGTGCAG”, the binding signal is 27600 fluorescence intensity (a.u.).

“CCAGATATCTTTTACTAAAGGATGGAAATGAGGCGTAATTCGGAGTCACCTAGTGCAG”: the binding signal was 29100 fluorescence intensity (a.u.).

On to “CCGAGCCACGTCGCGCCGCCGCCGCTGCTGTGCCGCCGCGCGGAGTCACCTAGTGCAG”, for which the binding signal is 5650 fluorescence intensity (a.u.).

For the sequence “TAAAGTAGTTTTACACGTAAATCAGATGCTGACGTCAGCGCGGAGTCACCTAGTGCAG”, the binding signal was 48600 fluorescence intensity (a.u.).

Turning to “GCTATAATATATTGCAGCAGCAGCAGCAGTGGTGGTGGTGCGGAGTCACCTAGTGCAG”, the binding signal was 3360 fluorescence intensity (a.u.).

On to “GCGCTGCCACGAGTGCCCGCGTCATCCCGTCCCCTCGCACCGGAGTCACCTAGTGCAG”, for which the binding signal was 6120 fluorescence intensity (a.u.).

For the sequence “CCCATTGATGCTACAGAGAGTCCACGTCACCCTCGTCTGCCGGAGTCACCTAGTGCAG”, the binding signal is 42800 fluorescence intensity (a.u.).

Consider “GCGTGGCCACATCAGCCTCCTCTCTCCCTTCCTCATCTCTCGGAGTCACCTAGTGCAG”, for which the binding signal was 14700 fluorescence intensity (a.u.).

For “AGCCTCTTCCATCTCGAGCCAGCTCATATTGATTATCCAACGGAGTCACCTAGTGCAG”, the binding signal was 4850 fluorescence intensity (a.u.).

As for “CCGCCTTGCGTGGCTGAACTTCTTCTGATGGTCCCCGCCTCGGAGTCACCTAGTGCAG”, the binding signal is 3290 fluorescence intensity (a.u.).

In the case of “TAATCCAGTACTACTTGCTGTGACAGTGTGATGTGCTTGTCGGAGTCACCTAGTGCAG”, the binding signal was 3540 fluorescence intensity (a.u.).

Turning to “ATTCACTTTCTTGATTACGTAGAAGCTTCAGTGTCTATTCCGGAGTCACCTAGTGCAG”, the binding signal is 3810 fluorescence intensity (a.u.).

Take “TTGACCGCTTGACGCGGAGCTCCCCGCCGGCCTCCTCCCCCGGAGTCACCTAGTGCAG”: the binding signal is 4540 fluorescence intensity (a.u.).

With “AAGAGACCTGTTTATTAGCGTCACTGACAGTCGTTGTCACCGGAGTCACCTAGTGCAG”, the binding signal was 3660 fluorescence intensity (a.u.).

With “ATTTAACTGCATAGAAGTGTATAAGTAAAATAATTTATTCCGGAGTCACCTAGTGCAG”, the binding signal was 4320 fluorescence intensity (a.u.).

For the sequence “TACTAATTTAATCCCCTTTGATCTGCTGACTGGTTTACTACGGAGTCACCTAGTGCAG”, the binding signal is 5140 fluorescence intensity (a.u.).

Take “GCTTTACGTCTTGTGTGGAAGAAAGCGGAAAACTATCCAGCGGAGTCACCTAGTGCAG”: the binding signal was 3540 fluorescence intensity (a.u.).

In the case of “CAAATGCAGAAAAGATAATCTCCTTTCTCTCTCTATTAAACGGAGTCACCTAGTGCAG”, the binding signal was 31100 fluorescence intensity (a.u.).

Turning to “TAAGCGCCACATCAGTGCCACGTCGGATGAAGACCGAGTCCGGAGTCACCTAGTGCAG”, the binding signal was 25000 fluorescence intensity (a.u.).

With “TCAGGTGAAATCTGCTTCAGCCATATTCATTGGTAATCAGCGGAGTCACCTAGTGCAG”, the binding signal was 3600 fluorescence intensity (a.u.).

In the case of “TCGCCACCGCCACGTCATCTCCCCACCCTCCTCCTCTTCCCGGAGTCACCTAGTGCAG”, the binding signal is 44700 fluorescence intensity (a.u.).

Regarding “CTCCTTGTCCACGTGGCGGCCTCCGATTCGCTGCCACCTCCGGAGTCACCTAGTGCAG”, the binding signal was 23900 fluorescence intensity (a.u.).

For “AAAGTAGTTTCTGCACGTAAATCGGACGCTGACGTCAGCGCGGAGTCACCTAGTGCAG”, the binding signal is 36600 fluorescence intensity (a.u.).

As for “TGAACCCCACATGTCAGCTTTACTACTCCCTTCTTCCCTACGGAGTCACCTAGTGCAG”, the binding signal is 4350 fluorescence intensity (a.u.).

On to “GCCAATGCCATGTCCTCTGCGGCCTGCTTGCTGGTGAACTCGGAGTCACCTAGTGCAG”, for which the binding signal is 46600 fluorescence intensity (a.u.).

As for “GCATGCTCTTCTGATCTGTAATCTCAGGCTCTATTACTCTCGGAGTCACCTAGTGCAG”, the binding signal was 3450 fluorescence intensity (a.u.).

For “ACTGACATCGAGGCCCCACGTGTCAGTGACCCAGTTCTTTCGGAGTCACCTAGTGCAG”, the binding signal was 13400 fluorescence intensity (a.u.).

As to “ACCTTGTACTTTTGTCTACATATGTGTCATTCTATCTTGGCGGAGTCACCTAGTGCAG”, the binding signal is 5120 fluorescence intensity (a.u.).
